{"source": "PubChem BioAssay AID777", "about": "(Sanford-Burnham Center for Chemical Genomics, 2007)", "note": "In all, about 96,000 compounds went through this assay and about 19,000 (20%) were called active.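 How the source made its calls: active means blocking of liver enzyme CYP2C9 beyond about 50% at 5 µM (limit read from the data); inactive means the rest.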 Only a sample is shown.", "data": [{"molecular_target": "Cytochrome P450 2C9 (Homo sapiens) (UniProt P11712)", "sequence (P11712 whole entry, looked up)": "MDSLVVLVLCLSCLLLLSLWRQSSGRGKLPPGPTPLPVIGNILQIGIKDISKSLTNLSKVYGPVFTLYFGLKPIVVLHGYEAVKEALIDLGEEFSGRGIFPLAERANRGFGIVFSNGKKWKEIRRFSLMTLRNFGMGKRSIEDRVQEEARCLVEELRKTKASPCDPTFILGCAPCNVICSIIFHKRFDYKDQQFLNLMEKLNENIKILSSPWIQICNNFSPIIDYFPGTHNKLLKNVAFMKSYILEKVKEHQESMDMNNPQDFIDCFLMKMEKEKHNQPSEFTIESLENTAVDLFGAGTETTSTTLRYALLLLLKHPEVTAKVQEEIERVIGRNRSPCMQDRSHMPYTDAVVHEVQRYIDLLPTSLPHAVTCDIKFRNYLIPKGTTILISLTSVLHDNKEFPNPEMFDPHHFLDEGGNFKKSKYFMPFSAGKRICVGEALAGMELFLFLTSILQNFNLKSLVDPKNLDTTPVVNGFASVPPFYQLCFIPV", "test": "blockers of cytochrome P450 2C9 activity – biochemical, luminescence, ADME assay, primary screen (AID 777)", "conditions": "CYP2C9 Supersomes, luciferin-H conversion, at 5 µM, hits give high values", "values": [{"compound": "CS(=O)(=O)N(C(=O)NC(=O)NC1CCS(=O)(=O)C1)C1CCCCC1", "note": "(stereo unspecified)", "inhibition": "9.2% (inactive)"}, {"compound": "COc1ccc(C(=O)NCCc2ccc(S(N)(=O)=O)cc2)cc1OC", "inhibition": "-6.7% (inactive)"}, {"compound": "CC(C)Cn1cnc2c1c(=O)n(CC(O)c1ccccc1)c(=O)n2CC(C)C", "note": "(stereo unspecified)", "inhibition": "-5.7% (inactive)"}, {"compound": "Cc1nnc(OCC(=O)NCCC2=CCCCC2)c2ccccc12", "inhibition": "-29.1% (inactive)"}, {"compound": "O=C(CSCc1ccccc1)N1CCc2ccccc21", "inhibition": "-12.4% (inactive)"}, {"compound": "CC(C)Oc1ccc(C(=O)NC(C)(C)CO)cc1", "inhibition": "15% (inactive)"}, {"compound": "COc1ccc(-c2nn(-c3ccccc3)cc2C(=O)Nc2nc(CC(C)=O)ns2)cc1", "inhibition": "10.8% (inactive)"}, {"compound": "Cc1ccc(C2=NN(C)c3nc4ccccc4n3C2)cc1", "inhibition": "6.9% (inactive)"}, {"compound": "CCOC(=O)/C(=C\\c1ccc([N+](=O)[O-])cc1)C(=O)c1cc(C(C)=O)c(Nc2ccccc2)s1", "inhibition": "76.2% (active)"}, {"compound": "Cc1ccc(CNC(=O)C2CCCN(S(C)(=O)=O)C2)cc1", "note": "(stereo unspecified)", "inhibition": "-3.4% (inactive)"}, {"compound": "Cn1c(=O)c(C(=O)Nc2ncccn2)c(O)c2ccccc21", "inhibition": "-24.6% (inactive)"}, {"compound": "N#Cc1c(N)sc2c1CCN(C(=O)OCc1ccccc1)C2", "inhibition": "97.9% (active)"}, {"compound": "O=C(CSc1nnc2ccccn12)c1ccccc1", "inhibition": "-8.3% (inactive)"}, {"compound": "Cc1cccc(CSc2nnc(NC(=O)CSc3nnc(C)s3)s2)c1", "inhibition": "-12% (inactive)"}, {"compound": "O=P(O)(CN1CCCCC1)CN1CCCCC1", "inhibition": "-9.6% (inactive)"}, {"compound": "COC(=O)CSc1snnc1-c1ccc(Cl)c(Cl)c1", "inhibition": "6.6% (inactive)"}, {"compound": "Cc1ccc(C)c(NS(=O)(=O)c2cc(Br)cnc2N)c1", "inhibition": "63.5% (active)"}, {"compound": "Clc1ccc(-n2nnnc2CN2CCCCC2)cc1Cl", "inhibition": "12.4% (inactive)"}, {"compound": "Cc1ccc(C(c2sc3nc(C)nn3c2O)N2CCN(c3ccc(F)cc3)CC2)cc1", "note": "(stereo unspecified)", "inhibition": "40.7% (inactive)"}, {"compound": "COc1ccc(C(=O)Nc2nc(-c3ccc(S(=O)(=O)N4CCOCC4)cc3)cs2)cc1", "inhibition": "62.5% (active)"}, {"compound": "CC(=O)Nc1ccn(Cc2c(F)cccc2Cl)n1", "inhibition": "6.2% (inactive)"}, {"compound": "COc1ccc(-n2c(SCC(=O)OC(C)C)nnc2-c2ccccn2)cc1", "inhibition": "-13.5% (inactive)"}, {"compound": "O=C(NC1CCN(Cc2ccccc2)CC1)c1ccccc1F", "inhibition": "7.8% (inactive)"}, {"compound": "Cc1ccc(-n2ncc3c(Nc4cccc(C(=O)O)c4)ncnc32)cc1", "inhibition": "29.6% (inactive)"}, {"compound": "CCSC1(SCC)N=C(N)C2(C#N)C(c3ccccc3)NC(C)=CC12C#N", "note": "(stereo unspecified)", "inhibition": "6.1% (inactive)"}, {"compound": "Cc1onc(-c2ccccc2)c1C(=O)N1CCOCC1", "inhibition": "-1.3% (inactive)"}, {"compound": "Cc1nnc(NC(=O)CSc2nccn2-c2cccc(C)c2C)s1", "inhibition": "39.9% (inactive)"}, {"compound": "CCN(CC(=O)NC1CCS(=O)(=O)C1)c1nc(-c2cccnc2)nc2ccccc12", "note": "(stereo unspecified)", "inhibition": "3.9% (inactive)"}, {"compound": "CCOC(=O)c1sc(C)c2c1NC(C)(c1cccc3ccccc13)NC2=O", "note": "(stereo unspecified)", "inhibition": "100% (active)"}, {"compound": "COC(=O)C(C)n1cnc2c(nnn2-c2cccc(Cl)c2)c1=O", "note": "(stereo unspecified)", "inhibition": "1.7% (inactive)"}, {"compound": "N#CCCN(CCC#N)c1nnc(-c2ccccc2)s1", "inhibition": "2.8% (inactive)"}, {"compound": "COc1cccc(-c2cnc(OC(C)(C)C)nc2OC(C)(C)C)c1", "inhibition": "6.8% (inactive)"}, {"compound": "COC(=O)C1CCN(CC(N)=O)CC1", "inhibition": "-11.4% (inactive)"}, {"compound": "Cc1ccc(CNC(=O)C2CC(c3ccccc3[N+](=O)[O-])=NO2)o1", "note": "(stereo unspecified)", "inhibition": "-18.8% (inactive)"}, {"compound": "CCOC(=O)CSc1nnc(CNC(=O)c2cccs2)n1-c1cc(OC)ccc1OC", "inhibition": "31.7% (inactive)"}, {"compound": "Cc1ccccc1NC(=O)c1ccccc1NS(=O)(=O)c1cccc2cccnc12", "inhibition": "45.1% (inactive)"}, {"compound": "Cc1cccc(NC(=O)CSc2nnc(-c3ccco3)o2)c1", "inhibition": "29.1% (inactive)"}, {"compound": "COC(=O)Nc1ccc(S(=O)(=O)N(C)CC(F)(F)C(F)F)cc1", "inhibition": "59.2% (active)"}, {"compound": "CC(=O)C1=C(O)C(=O)N(c2ccc(S(N)(=O)=O)cc2)C1c1ccccc1F", "note": "(stereo unspecified)", "inhibition": "62.8% (active)"}, {"compound": "COc1ccccc1NC(=O)C1=C(C)Nc2nnnn2C1c1cccc(Br)c1", "note": "(stereo unspecified)", "inhibition": "41% (inactive)"}, {"compound": "COc1cc2c(cc1NC(=O)CN1CCN(S(=O)(=O)c3ccc(F)cc3)CC1)oc1ccccc12", "inhibition": "78.7% (active)"}, {"compound": "O=C(CCc1ccccc1)Nc1cccc(-c2nnc(-c3ccco3)o2)c1", "inhibition": "19.3% (inactive)"}, {"compound": "CCC(C)N1C(=O)S/C(=C/c2ccc(Sc3nc4ccccc4[nH]3)o2)C1=O", "note": "(stereo unspecified)", "inhibition": "60% (active)"}, {"compound": "CCOC(=O)c1c(N)c(C#N)nn1-c1ccccc1C(=O)OC", "inhibition": "-2.3% (inactive)"}, {"compound": "CC1Cc2ccccc2N1C(=O)CSc1nnc(-c2ccc(S(=O)(=O)N3CCCCC3)cc2)o1", "note": "(stereo unspecified)", "inhibition": "31.7% (inactive)"}, {"compound": "Cc1cc2nc(-c3ccc(NC(=O)c4cccnc4)cc3)oc2cc1C", "inhibition": "7.6% (inactive)"}, {"compound": "CCn1nnc(NC(=O)c2cc(Cl)c(OC)c(Cl)c2)n1", "inhibition": "-1.7% (inactive)"}, {"compound": "O=C(NCCCN1CCOCC1)c1cc2c(s1)CCC2", "inhibition": "-6.3% (inactive)"}, {"compound": "O=C(Nc1c2c(nn1-c1ccc(F)cc1)CS(=O)C2)C12CC3CC(CC(C3)C1)C2", "note": "(stereo unspecified)", "inhibition": "14.4% (inactive)"}, {"compound": "COc1ccccc1NC(=O)c1ccc(C)s1", "inhibition": "-248% (inactive)"}, {"compound": "Cn1c2c(c(=O)n(C)c1=O)C(c1ccc(O)cc1)Nc1ccccc1O2", "note": "(stereo unspecified)", "inhibition": "19.1% (inactive)"}, {"compound": "COC(=O)Nc1sc2nc(C)cc(C)c2c1-n1cccc1", "inhibition": "55.1% (active)"}, {"compound": "O=C1CCCC(O)=C1C=NCCc1ccccc1", "inhibition": "6.6% (inactive)"}, {"compound": "Cc1noc(C)c1C(=O)N(CC(=O)NC1CCCC1)Cc1ccccc1F", "inhibition": "26.2% (inactive)"}, {"compound": "O=S(=O)(N/N=C\\c1cccn1-c1ccccc1)c1ccc2ccccc2c1", "inhibition": "-71.5% (inactive)"}, {"compound": "COCCCNC(=O)Cn1cc(C(=O)C2CC2)c2ccccc21", "inhibition": "11.2% (inactive)"}, {"compound": "Cc1cc(C)nc(NC(=O)C(C)N2C(=O)c3ccccc3C2=O)n1", "note": "(stereo unspecified)", "inhibition": "-15.6% (inactive)"}, {"compound": "O=C(COc1ccccc1)N1CCc2ccccc2C1", "inhibition": "39.9% (inactive)"}, {"compound": "O=S(=O)(c1cccc(-c2nnc(SC(F)F)n2-c2ccccc2)c1)N1CCCCC1", "inhibition": "21.2% (inactive)"}, {"compound": "CC(C)(C)c1ccc(OC2=CS(=O)(=O)c3ccccc32)cc1", "inhibition": "79% (active)"}, {"compound": "CC(=O)c1c(C)[nH]c(C(=O)NCCCN2CCCC2)c1C", "inhibition": "-3.6% (inactive)"}]}]}
